SARS PLpro yeast – SARS-CoV PLP inhibition in yeast | Potency, µM (highest dose often 32.9 µM), actives largely listed as activators | S. cerevisiae expressing SARS-CoV PLpro, growth rescue | actives 0.19% (n = 330,000); calls by dose curve; further: nearly all actives have a fitted effect of over 55% in size
AMA1 RON2 block – AMA1-RON2 (P. falciparum) interaction inhibition; AID 720542; actives 0.2% (n = 360,000); AlphaScreen AMA1-biotinylated RON2 peptide binding; Potency, µM (top dose mostly 58.2 µM), hits mostly inhibitors; further: nearly all actives have a fitted effect of over 45% in size
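AMA1 (3D7) with his tag at 25 nM final met compounds first, then biotinylated RON2 peptide at 25 nM; detection used donor plus acceptor beads, 10 µg/mL apiece, read by AlphaScreen after 30 min at room temperature.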
CHX counter – counter-screen for Shiga toxin inhibitors: cycloheximide protein synthesis inhibition | max response, % | cell reporter, cycloheximide protein synthesis inhibition counterscreen | actives 12% (n = 300,000) | AID 2314; in the data active means max response mostly above about 13%, no sharp cut-off; inactive means mostly below about 14%; further: read at 38.3 µM for the half of the compounds with a filed dose
Pf growth 48h – inhibits P. falciparum growth in the first generation, 48 h | actives 5.9% (n = 310,000) | AID 504832 | P. falciparum luciferase growth in erythrocytes, 48 h | Potency, µM (series often up to 28.7 µM), hits mostly inhibitors
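Cell-based growth assay: transgenic P. falciparum expressing firefly luciferase, cultured in red cells within RPMI 1640 containing 0.5% w/v Albumax, 24 mM bicarbonate and gentamycin. A drop in luciferase activity indicates inhibition.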
Shiga inhibitor – Shiga toxin inhibition; Vero cells, Shiga toxin protein synthesis inhibition reporter; actives 9.2% (n = 290,000); inhibition, % at 38.7 µM; AID 2315; in the data active means inhibition mostly above about 28%, no sharp cut-off; inactive means mostly below about 43%
Pf growth 96h – P. falciparum growth inhibition at 96 hours; P. falciparum luciferase reporter growth, 96 h; Potency, µM (doses to about 28.7 µM), most hits filed as inhibitors; actives 6.9% (n = 320,000)
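P. falciparum expressing integrated firefly luciferase grown in erythrocytes (2% hematocrit, 0.05% parasitemia final) with compounds for 96 hours at 37 C, 5% CO2. Growth inhibition read as loss of luminescence after adding luciferase detection reagent.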
Each line names hits and unclear results; the compound was inactive in the other large screens. Compounds with a hit are over-represented: about 19% of the library has one in this group of screens. Unless noted, the call rests on the fitted dose curve; in most records, active means well fitted curve in the direction sought with a large enough effect; inconclusive means small, poorly fitted or top-dose-only effect, or another doubt; inactive means no such curve, though single readings can be large; an effect the other way counts as inactive or inconclusive.

O=C(CSc1nc2ccccc2nc1N1CCCC1)Nc1ccc(Cl)cc1	Pf growth 48h inconclusive
COc1ccc(-n2c(-c3ccccc3)c[n+]3c2CCC3)cc1	Pf growth 48h inconclusive, Pf growth 96h inconclusive
O=C(Cn1cc2c(n1)CCCCC2)NCc1cccs1	none
CN1CCN(c2ccc(-c3ccnn3C(=O)Nc3ccccc3)cc2)CC1	CHX counter 41
CC(C)(C)c1ccc(S(=O)(=O)N2CC(C(=O)O)Oc3ccc(Cl)cc32)cc1 (stereo unspecified)	none (no result: Pf growth 48h)
N#Cc1ccc(Cl)cc1NC(=O)COC(=O)c1ccc(S(=O)(=O)N2CCCC2)cc1	none (no result: Pf growth 48h)
CCCCc1ccc(NC(=O)CSc2nc(=O)n(CCN3CCOCC3)c3c2CCC3)cc1	Pf growth 96h inconclusive (no result: CHX counter, Shiga inhibitor)
O=C(N/N=C/c1ccc([N+](=O)[O-])s1)c1ccccc1	CHX counter 20.1, Pf growth 48h inconclusive
Cc1ccc(NC(=O)CN(C)C(=O)COc2cccc3cccnc23)cc1	none
O=C(O)c1[nH]c(=O)[nH]c(=O)c1F	Pf growth 48h 0.012µM, Pf growth 96h 0.0033µM
Cc1nn(-c2ccccc2)c2ncc(C(=O)c3cc(Cl)ccc3O)cc12	Pf growth 48h 1.9µM, Pf growth 96h 2.6µM
COc1ccc(-c2nc(CS(=O)CC(=O)NCc3ccc(Cl)cc3)c(C)o2)cc1OC (stereo unspecified)	Pf growth 96h inconclusive
COc1cc(CN2CCC(n3nccc3NC(=O)C3CC3)CC2)cc(OC)c1	none
NC(=O)c1ccsc1NC(=O)COC(=O)[C@@H]1CCCN1C(=O)c1cccs1	none (no result: SARS PLpro yeast, CHX counter, Pf growth 48h, Shiga inhibitor, Pf growth 96h)
Cc1ccc2cccc(NC(=O)c3ccc(Br)o3)c2n1	none
Cc1cc(OC(C)C(=O)NCCc2c[nH]c3ccccc23)c2c(C)cc(=O)oc2c1 (stereo unspecified)	Pf growth 48h 1.47µM, Pf growth 96h 1.65µM
CCN(C(=O)c1ccco1)c1nc(CC(=O)Nc2ccc(Cl)cc2)cs1	Pf growth 48h inconclusive
O=c1c2ccccc2nc(/C=C\c2ccccc2[N+](=O)[O-])n1-c1ccccc1O	Pf growth 48h 6.57µM, Pf growth 96h inconclusive
CC(=O)c1cc(O)c2ccccc2c1O	CHX counter 31, Pf growth 48h inconclusive, Shiga inhibitor 66, Pf growth 96h inconclusive
O=C(CS(=O)(=O)c1ccccc1)c1cc2cc(F)ccc2oc1=O	CHX counter 50, Shiga inhibitor 45
O=C(NCc1ccc(Cl)cc1)c1ccc(-c2ccc(F)c(F)c2)c2ccoc12	none (no result: SARS PLpro yeast, CHX counter, Pf growth 48h, Shiga inhibitor, Pf growth 96h)
c1ccc(-n2nnnc2SCCCSc2nc3ccccc3s2)cc1	Pf growth 96h 4.15µM (no result: Pf growth 48h)
CN1C[C@H](C(=O)NC2(C)OC3(O)[C@@H]4CCCN4C(=O)[C@H](Cc4ccccc4)N3C2=O)CC2c3cccc4[nH]cc(c34)C[C@H]21 (stereo partly specified)	none (no result: SARS PLpro yeast, CHX counter, Pf growth 48h, Shiga inhibitor, Pf growth 96h)
COc1cc2ccccc2cc1C(=O)OCc1nc2ccsc2c(=O)[nH]1	none (no result: CHX counter, Shiga inhibitor)
CCOC(=O)C1C(=O)C=C(c2ccccc2)CC1c1ccccc1 (stereo unspecified)	none (no result: SARS PLpro yeast, CHX counter, Pf growth 48h, Shiga inhibitor, Pf growth 96h)
S=c1[nH]nc(C2CCCCC2)n1/N=C/c1c(Cl)cccc1Cl	none
O=C(O/N=C1\CCS(=O)(=O)c2sccc21)c1c(F)cccc1F	AMA1 RON2 block inconclusive, CHX counter 14
CN1CCN(c2ccc(NC(=O)C(C)(c3ccccc3)c3ccccc3)cc2)CC1	Pf growth 48h 13µM, Pf growth 96h inconclusive
COc1cccc(CN(C)C(=O)Cc2c[nH]c3ccccc23)c1	CHX counter 20
CCCC12CN3CC(CCC)(CN(C1)C3c1ccccn1)C2=O (stereo unspecified)	Pf growth 48h 9.3µM (no result: Pf growth 96h)
CSc1ccccc1OCc1cc(C(=O)N2CCN3CCCC3C2)no1 (stereo unspecified)	CHX counter 15.2, Pf growth 96h inconclusive
CCOC(=O)c1c(C)oc2c1c(C=NCC1CCCO1)c(O)c1ccccc12 (stereo unspecified)	Pf growth 48h inconclusive
COc1cc2[nH]c3c(=O)n4c(nc3c2cc1OC)SCCC4	CHX counter 25, Shiga inhibitor 31
O=C(Cc1ccc(Br)cc1)NC1CCSC1=O (stereo unspecified)	none
CCn1c(SCC(=O)N2CCN(c3ccccc3)CC2)nc2c(c1=O)SC(C)C2 (stereo unspecified)	Pf growth 48h inconclusive, Pf growth 96h inconclusive
O=C(COC(=O)c1ccc(S(=O)(=O)N2CCCCC2)cc1)NCc1ccc(F)cc1	Pf growth 48h inconclusive (no result: CHX counter, Shiga inhibitor)
CC(C)(C)c1cc(NCCCn2ccnc2)n2ncc(-c3ccccc3)c2n1	CHX counter 37, Pf growth 48h inconclusive, Shiga inhibitor 67, Pf growth 96h inconclusive
CCC(C)C(=O)N1CCCC(c2nc(-c3cccs3)no2)C1 (stereo unspecified)	CHX counter 31, Shiga inhibitor 101 (no result: Pf growth 96h)
O=C(COc1ccccc1Br)Nc1ccccc1C(F)(F)F	CHX counter 23, Shiga inhibitor 61
O=C(O)/C=C/C(=O)c1ccc2c(c1)NC(=O)CO2	Pf growth 48h 1.9µM, Pf growth 96h 3.3µM
COc1ccc(N2Cc3ccccc3C2)cc1Cl	CHX counter 22.0, Pf growth 48h inconclusive, Shiga inhibitor 87.2
O=C1NC(=Nc2ccccc2)S/C1=C\c1ccccc1	CHX counter 19 (no result: Shiga inhibitor)
CC1CCC2(CC1)SCC(=O)N2c1ccccc1 (stereo unspecified)	none
COc1ccc(OCCn2c(C)c(/C=N/n3cnnc3)c3ccccc32)cc1	Pf growth 48h inconclusive, Pf growth 96h 12µM
COc1ccc(NC(C)C(=O)N/N=C/c2ccc([N+](=O)[O-])s2)cc1 (stereo unspecified)	Pf growth 48h inconclusive
Cc1ccc(OCCNC(=O)c2ccc3c(c2)OCO3)cc1	CHX counter 42, Pf growth 48h inconclusive, Shiga inhibitor 66
Oc1ccc(Nc2nc(Cl)nc(NCc3ccco3)n2)cc1	CHX counter 34
COCc1cc(=O)n2[nH]c(-c3ccccc3)cc2n1	CHX counter 23 (no result: Pf growth 48h)
Nc1nc(-c2ccc3c(c2)OCCO3)cs1	CHX counter 50, Shiga inhibitor 79 (no result: Pf growth 96h)
COc1ccc(NC(=O)CN2CCCCCC2)cc1OC	none
O=C1N[C@@H](Cc2ccccc2)C(=O)N2[C@H]1C[C@]1([C@]34C[C@H]5C(=O)N[C@@H](Cc6ccccc6)C(=O)N5[C@H]3N(S(=O)(=O)c3ccccc3)c3ccccc34)c3ccccc3N(S(=O)(=O)c3ccccc3)[C@H]21	Pf growth 48h 1.5µM, Pf growth 96h 0.74µM (no result: CHX counter, Shiga inhibitor)
Fc1cnc(Cl)nc1NC1CCCCC1	Pf growth 96h 4.65µM
CC(C)OC(=O)c1ccc(NC(=O)c2cncc(Br)c2)cc1	CHX counter 20
CC(C)CCOP(=O)(c1ccc(N(C)C)cc1)C(Nc1ccccc1)c1ccc(N(C)C)cc1 (stereo unspecified)	AMA1 RON2 block inconclusive, Pf growth 48h inconclusive, Pf growth 96h inconclusive
COc1ccc(C(=O)Nc2ccc(N3CCCC3)cc2)cc1OC	CHX counter 34, Shiga inhibitor 51, Pf growth 96h inconclusive

Bioassay records (PubChem)
